According to ChEMBL document CHEMBL1201862, “PubChem BioAssay data set” (2004):
In all, about 400,000 compounds went through this assay and about 2,100 (0.53%) were called active. Inconclusive results (about 14%) are left out. The rule behind the calls is not given here. This excerpt belongs to a sample that is enriched for actives.

Target: Ataxin-2 (Homo sapiens) (UniProt Q99700)
Assay: qHTS for Inhibitors of ATXN expression.
Type: functional

Sequence of Ataxin-2 (Homo sapiens) (Q99700 whole entry): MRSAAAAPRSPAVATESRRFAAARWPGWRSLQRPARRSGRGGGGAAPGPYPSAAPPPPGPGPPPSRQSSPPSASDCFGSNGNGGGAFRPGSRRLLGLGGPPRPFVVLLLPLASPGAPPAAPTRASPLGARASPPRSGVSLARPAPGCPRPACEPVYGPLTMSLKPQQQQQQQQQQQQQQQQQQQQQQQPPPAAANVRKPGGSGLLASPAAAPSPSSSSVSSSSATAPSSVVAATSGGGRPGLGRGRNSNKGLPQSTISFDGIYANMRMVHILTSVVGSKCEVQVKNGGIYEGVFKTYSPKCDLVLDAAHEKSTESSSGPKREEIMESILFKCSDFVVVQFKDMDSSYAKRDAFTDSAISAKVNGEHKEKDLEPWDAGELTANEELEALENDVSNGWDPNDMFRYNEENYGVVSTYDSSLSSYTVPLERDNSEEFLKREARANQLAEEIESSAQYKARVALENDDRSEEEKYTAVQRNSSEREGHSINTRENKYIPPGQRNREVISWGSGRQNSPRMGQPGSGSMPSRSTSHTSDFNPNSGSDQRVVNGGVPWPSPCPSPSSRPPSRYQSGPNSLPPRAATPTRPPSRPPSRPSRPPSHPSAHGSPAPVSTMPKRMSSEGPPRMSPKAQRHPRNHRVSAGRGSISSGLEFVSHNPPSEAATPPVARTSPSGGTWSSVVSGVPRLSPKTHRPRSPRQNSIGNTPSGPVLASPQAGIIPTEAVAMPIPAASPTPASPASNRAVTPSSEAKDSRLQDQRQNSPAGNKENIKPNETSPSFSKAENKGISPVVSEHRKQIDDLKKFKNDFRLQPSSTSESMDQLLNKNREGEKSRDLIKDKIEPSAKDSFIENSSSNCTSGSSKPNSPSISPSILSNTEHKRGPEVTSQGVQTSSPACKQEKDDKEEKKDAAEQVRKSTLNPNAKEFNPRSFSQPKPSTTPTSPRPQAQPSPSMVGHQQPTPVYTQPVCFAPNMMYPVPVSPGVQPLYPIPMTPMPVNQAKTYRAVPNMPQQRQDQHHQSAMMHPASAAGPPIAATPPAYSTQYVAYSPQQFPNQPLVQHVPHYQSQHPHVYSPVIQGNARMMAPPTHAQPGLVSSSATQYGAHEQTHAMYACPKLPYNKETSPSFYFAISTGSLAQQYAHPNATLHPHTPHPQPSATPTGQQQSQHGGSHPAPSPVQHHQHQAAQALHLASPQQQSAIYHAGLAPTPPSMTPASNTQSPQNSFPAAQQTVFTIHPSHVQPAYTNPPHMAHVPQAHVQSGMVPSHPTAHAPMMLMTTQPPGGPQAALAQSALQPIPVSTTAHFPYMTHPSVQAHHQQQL

SMILES	Potency
CC(Nc1nc(-c2ccc(F)cc2)cs1)c1nc2cc(Cl)c(N3CCCCC3)cc2n1CCCO (stereo not given)	25.1 µM (active)
Nc1ccc(-c2cc3ccccc3oc2=O)cc1	inactive
O=C1c2ccccc2-c2onc3c(N4CCN(CCO)CC4)cc(N4CCN(C(=O)c5ccco5)CC4)c1c23	39.8 µM (active)
CCc1cccc2c1Sc1ccccc1CC2N1CCNCC1 (stereo not given)	39.8 µM (active)
COc1cc(/C=C(\C#N)c2nc3ccccc3[nH]2)ccc1OCc1ccccc1F	inactive
COc1ccc(C[C@@H]2OC3(C=CC(=O)C=C3)O[C@H]2Cc2ccc(OC)cc2)cc1	3.98 µM (active)
O=C(O)c1cc([N+](=O)[O-])ccc1-c1ccc([N+](=O)[O-])cc1C(=O)O	inactive
Cc1c(O)ccc2cc(S(=O)(=O)c3ccccc3)c(=O)oc12	inactive
N#Cc1sc2nc(-c3cccs3)cc(-c3ccccc3)c2c1N	inactive
COc1ccc(CCNC(=O)c2ccc(CSc3ccccc3)o2)cc1	inactive
Cn1c2ccccc2c2nnc(NN)nc21	inactive
CCN(CC)CCn1c(-c2ccccc2)cs/c1=N\c1ccccc1	15.8 µM (active)
O=C1c2cccc3c(N4CCCCC4)ccc(c23)C(=O)N1c1cccc(O)c1	inactive
Cc1cccc(Cn2ncc(Cl)c(Cl)c2=O)c1	39.8 µM (active)
O=C(CCc1ccc(O)cc1)N/N=C/c1coc2ccccc2c1=O	inactive
O=C(CN1C(=O)NC2(CCCCC2)C1=O)Nc1ccc2c(c1)CCC2	28.2 µM (active)
CC(NCC(O)COC1CCC(C(C)(C)C)CC1)c1ccccc1 (stereo not given)	35.5 µM (active)
Cc1c(Br)c(C(F)(F)F)nn1CC(=O)NCc1ccco1	inactive
O=C(/C=C/c1cn(CC(O)CN2CCCCCC2)c2ccccc12)c1ccc(Br)cc1 (stereo not given)	inactive
COc1ccc(-c2[nH]c(-c3ccc(C)cc3)nc2SCC(=O)NCc2ccco2)cc1OC	inactive
O=C(NP(=O)(N1CCOCC1)N1CCOCC1)C1=C(N2CCOCC2)/C(=C\c2ccccc2)CC1	inactive
Cc1ccc(-c2nnc(NC3CCCCC3)c3ccccc23)cc1S(=O)(=O)N1CCN(C)CC1	11.2 µM (active)

SMILES	Potency
Cc1ccc(SCc2nn(C)c(Cl)c2C=O)cc1	inactive
COC(=O)c1ccc(S(=O)(=O)NCc2ccco2)o1	inactive
CCOc1ccc(C2CC(c3c(O)oc4ccccc4c3=O)=NN2c2ccccc2)cc1OC (stereo not given)	inactive
NC1=Nc2cccc3cccc1c23	inactive
O=C(OCn1ncc(Cl)c(Cl)c1=O)c1ccccc1Cl	15.8 µM (active)
COc1ccc(-c2c(C)c3ccc(O)cc3oc2=O)cc1OC	inactive
COc1ccc(/C=C/C(=O)Nc2ccc(Cl)c(Cl)c2)cc1OC	31.6 µM (active)
CCN(CC)S(=O)(=O)c1cccc(C(=O)N/N=C(\C)c2ccc(O)cc2O)c1	inactive
Cc1cc(S(=O)(=O)N2CCCC2)ccc1OCC(=O)Nc1ccc(C(N)=O)cc1	inactive
COc1ccc2oc(=O)c(-c3cn4ccc(C)cc4n3)cc2c1	inactive
Cc1ccc(C(=O)c2c(C)oc3c2C(=O)C(=O)c2ccccc2-3)cc1	39.8 µM (active)
Cc1ccc2nc(N3CCN(C=O)CC3)nc(-c3ccccc3)c2c1	inactive
CCCCCC(=O)NNC1=NCC(Cc2ccccc2)S1 (stereo not given)	inactive
Cc1nonc1NC(=O)CSc1nc2ccccc2cc1C#N	inactive
CCOC(=O)C1CCN(C(=O)C(C)Oc2ccc(Br)cc2)CC1 (stereo not given)	inactive
CC(C)(C)c1ccccc1NC(=O)c1cnn2c(C(F)F)cc(-c3ccccc3)nc12	inactive
COC(=O)c1c(NC(=O)c2ccc(S(=O)(=O)N3CCCC(C)C3)cc2)sc2c1CCN(C(C)C)C2 (stereo not given)	inactive
COc1cc(NC(=O)CN2CCN(S(=O)(=O)/C=C/c3ccccc3)CC2)cc(OC)c1OC	inactive
CCCOc1ccc(C(=O)NNC(=S)NC(=O)CC)cc1	31.6 µM (active)
Cc1sc(-c2ccccn2)nc1OC(=O)c1ccc(F)cc1F	inactive
Clc1ccc(SCc2csc(N3CCOCC3)n2)cc1	inactive
CCOc1cccc2cc(-c3csc(NC(=O)CCC(=O)NCCN4CCCCC4C)n3)c(=O)oc12 (stereo not given)	inactive

SMILES	Potency
Cc1cc(NC(=O)CCC(=O)N(C(C(=O)NC(C)(C)C)c2ccccc2Cl)C(C)(C)C)no1 (stereo not given)	inactive
CN(C)c1ccc(/C=N/CCc2ccc(S(N)(=O)=O)cc2)cc1	inactive
N#Cc1c(C(F)(F)F)cc(-c2cccs2)nc1N1CCCCC1	inactive
CCC/C=C/c1ccc(CN2C(C(C)C)C(=O)N(Cc3cn(CCC4OCCCO4)nn3)CCS2(=O)=O)cc1 (stereo not given)	22.4 µM (active)
CCOc1ccc(C2C(C(=O)OC)=CN(C(C)c3ccccc3)C=C2C(=O)OC)cc1 (stereo not given)	inactive
O=C(N/N=C/c1ccc2nccnc2c1)c1ccc(Br)cc1	inactive
CC(C)(C)c1nc(SCC(=O)NCc2cccs2)c2ccccc2n1	inactive
CCOc1ccc(NC(=O)COc2ccc(C(=O)NCCc3ccccc3)cc2)cc1	inactive
OC(CNc1ccnc2cc(Cl)ccc12)CNC1CCCCC1 (stereo not given)	39.8 µM (active)
CN(C)C(CNc1ccc(S(C)(=O)=O)cc1[N+](=O)[O-])c1ccccc1 (stereo not given)	inactive
Cc1c(O)ccc2c(CN3CCOCC3)cc(=O)oc12	inactive
Cn1c(COc2ccc(C(=O)O)cc2)nc2ccccc21	inactive
CCc1cc(=O)oc2cc(C)cc(O)c12	inactive
COC(=O)C1=C(C)N(Cc2ccccc2)C(NCc2ccccc2)=N[C@H]1c1cccc(F)c1	31.6 µM (active)
COC1=CC(=O)C(C2CC(=O)c3c(O)cc(O)cc3O2)=CC1=O (stereo not given)	33.6 µM (active)
O=C(O)c1ccccc1-c1ccccc1C(=O)Nc1ccc2c(c1)nc(O)c1ccccc12	inactive
C=CCn1c(NC(=O)c2ccccc2Cl)c(C#N)c2nc3ccccc3nc21	inactive
CC1CCc2nc(/C(C#N)=C/c3ccncc3)sc2C1 (stereo not given)	inactive
COc1ccc(/C=C2\SC(=S)N(CCCC(=O)Nc3cc(C)on3)C2=O)cc1OC	inactive
NC[C@H](Cc1ccccc1)NCCc1cc(C(F)(F)F)cc(C(F)(F)F)c1	39.8 µM (active)
Cc1ccc(N(C)C(CNS(=O)(=O)c2ccccc2)c2ccccc2)cc1 (stereo not given)	25.1 µM (active)
